Structures are written as SMILES. Inconclusive results are not listed. Active and inactive are the calls of the source. Unless noted, calls follow the shape of the dose curve; as a rule, active = well fitted curve in the direction sought with a large enough effect; inconclusive = small, poorly fitted or top-dose-only effect, or another doubt; inactive = no such curve, though single readings can be large; an effect the other way counts as inactive or inconclusive.

One experiment is described as follows: qHTS Assay for Identification of Small Molecule Inducers of Hypoxia Response (AID 2120; active = well fitted curve in the direction sought with a large enough effect in the signal ratio, with a control signal flat, not every such curve was filed as active; the % refers to the signal ratio; also: 0% is about no effect). To be noted: hypoxia response reporter cells, beta-lactamase ratio readout; series mostly up to 104 µM; activation: at the top concentration. The procedure, abridged:
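HRE-beta-lactamase reporter in CellSensor HRE-bla ME-180 cells, 2500 cells/well in Opti-MEM with 0.5% dialyzed FBS; compounds tested as titration series, 17 h at 37 degrees C. CCF4 substrate 2.5 h at room temperature; AC50 from 460/530 nm ratio.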
Take `CCCCC(CC)COC(=O)c1ccccc1C(=O)OCC(CC)CCCC` (configuration not stated): the “activation” value is 0.205% (inactive).
On the same count and under the same terms, under `CCCCCCCCc1ccc(O)cc1` stands 3.59% (inactive); under `CCOP(=O)(NC(C)C)Oc1ccc(SC)c(C)c1` (configuration not stated), 3.1% (inactive).
For the compound `O=S(=O)(c1ccc(Cl)cc1)c1ccc(Cl)cc1`, the result was inactive.
Turning to `Nc1ccc(Cl)cc1`, the “activation” value was 0.725% (inactive).
Same read-out and setting: under `Cc1cc(O)ccc1Cl` stands 0.902% (inactive); under `CCOCCOC(C)=O`, -0.447% (inactive).
In the case of `c1cc2ccc3cccc4ccc(c1)c2c34`, the “activation” value was 0.911% (inactive).
The same measure, in the same setting: the result for `O=C(O)COc1ccccc1` reads 0.858% (inactive).
On the same count and under the same terms, the result for `CC(C)(O)C(=O)Nc1ccc([N+](=O)[O-])c(C(F)(F)F)c1` reads 1.55% (inactive); that for `CN(C)NC(=O)CCC(=O)O`, 0.595% (inactive); that for `Nc1ccc([N+](=O)[O-])cc1`, -0.906% (inactive).
As for `Nc1ccc(Cl)cc1N`, the “activation” value was 3.91% (inactive).

A further experiment can be described thus: Cytometric Cell-Based qHTS for Inhibitors of the mTORC1 Signaling Pathway in MEF (Tsc2-/-, p53-/-) Cells (AID 2660).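 Also: percent of cells above a phospho-rpS6 to PI ratio cutoff in each well; plate controls were DMSO for no effect and rapamycin for full effect.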 To be noted: mTORC1 pathway cytometry; series mostly up to 38.3 µM; activity change, negative = inhibition: at the top concentration. Put shortly: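 Immunofluorescence qHTS of rpS6 Ser235/236 phosphorylation: MEFs (Tsc2-/-, p53-/-) treated 24 h, 37 C, in DMEM + 10% FBS. Alexa-488 signal normalized to PI count, referenced to rapamycin (7.5 nM) and DMSO; PI cell number recorded for viability.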
On the technique in general: In qHTS, concentration-response curves come from the screen itself.
`COC(=O)[C@@H](N)CCCN=C(N)N[N+](=O)[O-]`: the “activity change, negative = inhibition” value is -1.73% (inactive).
The same measure, in the same setting: the result for `O=C(N[C@H]1CN2CCC1CC2)c1ccc(Cl)cc1` reads 8.63% (inactive).
On the same count and under the same terms, under `CC[C@@H](C(N)=O)N1CCCC1=O` stands -3% (inactive); under `c1ccc(C2(c3ccccc3)CC2C2=NCCN2)cc1` (configuration not stated), -6.59% (inactive).

The next experiment is described as follows: High Content Imaging Cell-Based qHTS for Inhibitors of the mTORC1 Signaling Pathway in MEF (Tsc2-/-, p53-/-) Cells (AID 2666).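 Also: percent of cells scored positive for phospho-rpS6 Ser235/236 immunostaining by imaging.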 Also: potency is read from the fitted curve at half-maximal effect. To be noted: series mostly up to 38.3 µM. Put shortly:
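Read-out: % positive cells per well, with thresholds from highest- and lowest-signal wells, based on phospho-rpS6 (Ser235/236) intensity normalized to Hoechst nuclear stain. Cells: Tsc2-/-, p53-/- MEFs carrying empty vector; compound 24 hrs, 37 degree Celsius.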
As to `COC(=O)[C@@H](N)CCCN=C(N)N[N+](=O)[O-]`, the outcome was inactive.
Still for that read-out and setting: under `O=C(N[C@H]1CN2CCC1CC2)c1ccc(Cl)cc1` stands “inactive”; under `CC[C@@H](C(N)=O)N1CCCC1=O`, “inactive”.
In the case of `C/C=C(/C)C(=O)O[C@H]1C(C)=C2[C@H]([C@@H]1OC(=O)CCCCCCC)[C@@](C)(OC(C)=O)C[C@H](OC(=O)CCC)[C@@]1(O)[C@H]2OC(=O)[C@@]1(C)O`, the Potency was 26.1 nM (active).
Regarding `c1ccc(C2(c3ccccc3)CC2C2=NCCN2)cc1` (configuration not stated), the result was inactive.

The nature of another experiment: High Content Imaging Cell-Based qHTS for Inhibitors of the mTORC1 Signaling Pathway in MEF Cells (AID 2667). Also: potency is read from the fitted curve at half-maximal effect.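 As to activity change, negative = inhibition: Tsc2-/- p53-/- MEFs stably re-expressing wild-type Tsc2 exposed 24 h; plate controls were DMSO wells for no effect and rapamycin control wells for full effect.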 To be noted: series mostly up to 38.3 µM; activity change, negative = inhibition: at the top concentration. Put shortly:
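MEF (Tsc2-/-, p53-/-, WT Tsc2 re-expressed); cpd 24 h, 37 °C; PFA fix; Alexa-488 anti-p-rpS6 Ser235/236, PI, Hoechst; IN Cell imaging; Hoechst/Alexa-488 intensity ratio; % active cells, thresholds set from rapamycin and DMSO wells.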
For `COC(=O)[C@@H](N)CCCN=C(N)N[N+](=O)[O-]`, the “activity change, negative = inhibition” value is -100% (inactive).
For `O=C(N[C@H]1CN2CCC1CC2)c1ccc(Cl)cc1`, the “activity change, negative = inhibition” value is -100% (inactive).
Still for that read-out and setting: the result for `CC[C@@H](C(N)=O)N1CCCC1=O` reads -100% (inactive).
As for `C/C=C(/C)C(=O)O[C@H]1C(C)=C2[C@H]([C@@H]1OC(=O)CCCCCCC)[C@@](C)(OC(C)=O)C[C@H](OC(=O)CCC)[C@@]1(O)[C@H]2OC(=O)[C@@]1(C)O`, the Potency is 3.7 nM (active).
For `c1ccc(C2(c3ccccc3)CC2C2=NCCN2)cc1` (configuration not stated), the “activity change, negative = inhibition” value is -100% (inactive).

The next experiment can be described thus: Cytometry Cell-Based qHTS for Inhibitors of the mTORC1 Signaling Pathway in MEF cells (AID 2668). Also: potency is read from the fitted curve at half-maximal effect.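 As to activity change, negative = inhibition: Tsc2-/- p53-/- mouse embryonic fibroblasts stably re-expressing wild-type Tsc2; percent cells positive for phospho-rpS6 Ser235/236 relative to propidium iodide stain; plate controls were DMSO wells for no effect and 7.5 nM rapamycin control wells for full effect.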 To be noted: mTORC1 pathway readout; series mostly up to 38.3 µM; activity change, negative = inhibition: at the top concentration. Put shortly: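 Tsc2-/-, p53-/- MEFs re-expressing WT Tsc2; cpd 24 hrs, 37 degree Celsius; PFA fix, Alexa-488 p-rpS6 (Ser235/236) Ab 2 hrs RT, PI counterstain; Acumen 488nm scan; p-S6/PI ratio → % positive cells; PI count = viability.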
As for `COC(=O)[C@@H](N)CCCN=C(N)N[N+](=O)[O-]`, the “activity change, negative = inhibition” value is 2.65% (inactive).
Consider `O=C(N[C@H]1CN2CCC1CC2)c1ccc(Cl)cc1`, for which the “activity change, negative = inhibition” value was -5.25% (inactive).
Still for that read-out and setting: under `CC[C@@H](C(N)=O)N1CCCC1=O` stands 6.88% (inactive).
Regarding `C/C=C(/C)C(=O)O[C@H]1C(C)=C2[C@H]([C@@H]1OC(=O)CCCCCCC)[C@@](C)(OC(C)=O)C[C@H](OC(=O)CCC)[C@@]1(O)[C@H]2OC(=O)[C@@]1(C)O`, the Potency was 8.3 nM (active).
In the case of `c1ccc(C2(c3ccccc3)CC2C2=NCCN2)cc1` (configuration not stated), the “activity change, negative = inhibition” value was 4.14% (inactive).

The nature of a further experiment: Validation screen for inhibitors of Lassa infection (AID 463096; calls by dose curve; also: % is scaled to controls: 0 for no effect and ±100 for the full control effect). To be noted: Lassa virus infection, cell-based; series mostly up to 46.1 µM; activity change, negative = inhibition: at the top concentration.
In the case of `CC(C)(Sc1ccc(CCN(CCCCC2CCCCC2)C(=O)NC2CCCCC2)cc1)C(=O)O`, the “activity change, negative = inhibition” value is -4.87% (inactive).
With `CS(=O)(=O)Nc1ccc([N+](=O)[O-])cc1Oc1ccccc1`, the “activity change, negative = inhibition” value was -22.2% (inactive).
Same read-out and setting: the result for `CCN(CC)CCNC(=O)c1ccc(NC(C)=O)cc1` reads 44% (inactive); that for `CCn1cc(C(=O)O)c(=O)c2cc3c(cc21)OCO3`, -5.22% (inactive); that for `CC1=C(/C=C/C(C)=C/C=C/C(C)=C/C(=O)O)C(C)(C)CCC1`, 23.7% (inactive).
Same read-out and setting: the result for `NCCCC(N)(C(=O)O)C(F)F` (configuration not stated) reads -14.6% (inactive); that for `C[C@@H](N)C1CCC(C(=O)Nc2ccncc2)CC1` (some centres not stated), 11.5% (inactive); that for `NCCS`, -21.7% (inactive).
As for `CCc1c(C)[nH]c2c1C(=O)C(CN1CCOCC1)CC2` (configuration not stated), the “activity change, negative = inhibition” value is -16.7% (inactive).
The same measure, in the same setting: the result for `CC(C)c1ccc2c(c1)c(SC(C)(C)C)c(CC(C)(C)C(=O)O)n2Cc1ccc(Cl)cc1` reads -8.94% (inactive); that for `CC(C)C[C@H](NC(=O)[C@@H](O)[C@H](N)Cc1ccccc1)C(=O)O`, 5.66% (inactive).
Still for that read-out and setting: under `CCN1CCc2nc(N)oc2CC1` stands -5.31% (inactive).
On the same count and under the same terms, the result for `CC(=O)Oc1ccccc1C(=O)O` reads 14.3% (inactive); that for `CC(C[N+](C)(C)C)OC(N)=O` (configuration not stated), -10.3% (inactive).
Take `CC(C)(C)NCC(O)c1ccc(O)c(CO)c1` (configuration not stated): the Potency result was “inactive”.

Values taken from PubChem BioAssay (NCATS).
